# Test results taken from PubChem BioAssay (NCATS).
# Records with an inconclusive call do not appear. The source made the active and inactive calls. Unless noted, the call rests on the fitted dose curve; in most records, active means well fitted curve in the direction sought with a large enough effect; inconclusive means small, poorly fitted or top-dose-only effect, or another doubt; inactive means no such curve, though single readings can be large; an effect the other way counts as inactive or inconclusive.
# How the values were obtained:
# [1] = Quantitative High-Throughput drug screen in 47 multiple myeloma cell lines against the NCATS MIPE library collection: OPM2_DSMZ cell viability assay (AID 1919872); details: OPM2 myeloma viability, CellTiter-Glo ATP luminescence, 48 h; series mostly up to 45.8 µM; further: nearly all actives have a fitted effect of over 30% in size; further: potency means the concentration at half of the fitted maximal effect
# In short: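 CellTiter-Glo ATP luminescence gave viability after 48 h compound treatment at 37C of 500 multiple myeloma cells per well. Normalisation used DMSO-only wells as 100% and media-only wells as 0% viability; primary qHTS of approved and investigational drugs.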
# [2] = Quantitative High-Throughput drug screen in 47 multiple myeloma cell lines against the NCATS MIPE library collection: KMS11_JCRBsus cell viability assay (AID 1919873); details: KMS11 myeloma viability, CellTiter-Glo ATP luminescence, 48 h; series mostly up to 45.8 µM; further: nearly all actives have a fitted effect of over 50% in size; further: potency means the concentration at half of the fitted maximal effect
# In short: (§1)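 Plated at 500 cells per well, myeloma lines received MIPE 4.0 compounds by pin tool. Following 48 h culture at 37 °C, CellTiter-Glo luminescence gave viability relative to DMSO and media-only controls.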
# [3] = Quantitative High-Throughput drug screen in 47 multiple myeloma cell lines against the NCATS MIPE library collection: KMS28BM_JCRB cell viability assay (AID 1919874); details: CellTiter-Glo ATP, 48 h; series mostly up to 45.8 µM; further: nearly all actives have a fitted effect of over 35% in size; further: potency means the concentration at half of the fitted maximal effect
# In short: as §1
# [4] = qHTS drug screen for cell cycle checkpoint inhibitors in PARPi-resistant BRCA-mutant ovarian cancer cell lines. (AID 1963452; calls by dose curve; further: potency means the concentration at half of the fitted maximal effect); details: PEO1/OlaR viability, CellTiter-Glo luminescence, 96 h; for Z-AUC: stronger effect = lower value
# In short: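 PEO1, PEO4 and PEO1/OlaR ovarian cancer cells, 600 per well, exposed 96 h at 37C to a dilution series. Viability read by CellTiter-Glo luminescence, normalized to DMSO and empty wells; activity summarized as Z-AUC.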
# [5] = qHTS for identification of novel therapeutic agents for treatment of microphthalmiaassociated transcription factor (MiT) renal cell carcinoma (RCC) (AID 1963991; calls by dose curve; further: potency means the concentration at half of the fitted maximal effect); details: CellTiter-Glo, 48 h; for z-score: stronger effect = lower value
# In short: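 Three TFE3-fusion RCC lines (UOK109, UOK124, UOK145), 500 cells/well in complete medium, were treated with MIPE 4.0 compounds for 48 hours at 37 C. Viability was by CellTiter-Glo luminescence, normalized to DMSO (100%) and empty wells (0%); curves fitted over 11 concentrations.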
# [6] = Quantitative High-Throughput drug screen in 47 multiple myeloma cell lines against the NCATS MIPE library collection: RPMI8226_ATCC cell viability assay (AID 1919871); details: RPMI8226 myeloma viability, CellTiter-Glo ATP luminescence, 48 h; series mostly up to 45.8 µM; further: nearly all actives have a fitted effect of over 30% in size
# In short: as §1
# [7] = qHTS profiling for inhibitors of Plasmodium falciparum proliferation (AID 504749); further: potency means the concentration at half of the fitted maximal effect;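 on activity, negative = inhibition: 0% = DMSO vehicle and full inhibition = artemisinin control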; on all read-outs here: nearly all actives have a fitted effect of over 60% in size; details: P. falciparum in erythrocytes, SYBR Green DNA, 72 h; for activity, negative = inhibition: at 28.7 µM (top of the series)
# In short: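 Three-day growth assay of blood-stage parasites in erythrocytes (0.3% parasitemia, 2.5% hematocrit) at 37 C, 5% CO2, quantified by SYBR Green DNA staining after overnight detergent lysis.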
# [8] = measured here: PEO1 parental Z-AUC
# [9] = TFE3-RCC UOK109 viability, measured here: UOK109 Z-AUC
# [10] = TFE3-RCC viability, measured here: UOK124 Z-AUC
# [11] = TFE3-RCC viability, measured here: UOK145 Z-AUC
structure (smiles),measurement,setting,value
c1ccc([C@H]2CN3CCSC3=N2)cc1,Potency,[1],inactive
same,Potency,[2],inactive
same,Potency,[3],inactive
same,Z-AUC,[4],-0.761 (inactive)
same,Z-AUC,[4]; [8],-0.401
same,Z-AUC,[4]; measured here: PEO4 Z-AUC,-0.638
same,z-score,[5]; [9],0.343
same,z-score,[5]; [10],0.703
same,z-score,[5]; [11],0.523
CN(C)C(=O)c1ccc(S(=O)(=O)c2ccc(NC(=O)[C@@](C)(O)C(F)(F)F)c(Cl)c2)cc1,Potency,[6],inactive
same,Potency,[1],inactive
same,Potency,[3],inactive
same,Z-AUC,[4],0.422 (inactive)
same,Z-AUC,[4]; [8],-0.221
same,Z-AUC,[4]; measured here: PEO4 Z-AUC,0.763
CN(C(=O)c1ccc(F)cc1C(F)(F)F)C1CCN(c2nnc(-c3ccnn3C)c3ccccc23)CC1,Z-AUC,[4],-0.541 (inactive)
same,Z-AUC,[4]; [8],-0.599
same,Z-AUC,[4]; measured here: PEO4 Z-AUC,-0.538
O=C1CCCC2=C1C(c1[nH]ncc1Cl)N=C(Nc1nc3ccccc3o1)N2 (stereo unspecified),Potency,[1],inactive
same,Z-AUC,[4],0.0101 (inactive)
same,Z-AUC,[4]; [8],0.851
same,Z-AUC,[4]; measured here: PEO4 Z-AUC,0.0586
C/C(=C\C(=O)Nc1ccccc1C(=O)O)c1ccc2ccccc2c1,Z-AUC,[4],0.258 (inactive)
same,Z-AUC,[4]; [8],0.668
same,Z-AUC,[4]; measured here: PEO4 Z-AUC,0.827
CN([C@@H](Cc1ccc(OS(=O)(=O)c2cccc3cnccc23)cc1)C(=O)N1CCN(c2ccccc2)CC1)S(=O)(=O)c1cccc2cnccc12,Z-AUC,[4],1.57 (inactive)
same,Z-AUC,[4]; [8],1.54
same,Z-AUC,[4]; measured here: PEO4 Z-AUC,1.7
CCCc1nn(C)c2c(=O)[nH]c(-c3cc(S(=O)(=O)N4CCN(C)CC4)ccc3OCC)nc12,Z-AUC,[4],1.57 (inactive)
same,Z-AUC,[4]; [8],1.2
same,Z-AUC,[4]; measured here: PEO4 Z-AUC,0.991
same,"activity, negative = inhibition",[7]; parasite line A,8.82% (inactive)
same,"activity, negative = inhibition",[7]; parasite line B,0.131% (inactive)
Cc1ccccc1C(OCCN(C)C)c1ccccc1 (stereo unspecified),Potency,[6],inactive
same,Potency,[1],inactive
same,Potency,[2],inactive
same,Potency,[3],7.43 µM (active)
same,"activity, negative = inhibition",[7]; parasite line A,-3.11% (inactive)
same,"activity, negative = inhibition",[7]; parasite line B,5.42% (inactive)
NC(=O)c1ccc(-c2nc(-c3ccc4c(c3)OCO4)c(-c3ccccn3)[nH]2)cc1,Potency,[2],inactive
same,Potency,[3],inactive
same,Z-AUC,[4],0.53 (inactive)
same,Z-AUC,[4]; [8],1.15
same,Z-AUC,[4]; measured here: PEO4 Z-AUC,0.909
same,z-score,[5]; [9],0.874
same,z-score,[5]; [10],1.69
same,z-score,[5]; [11],0.197
CC[C@H](Nc1ncnc2nc[nH]c12)c1nc2cccc(F)c2c(=O)n1-c1ccccc1,Potency,[2],18.7 µM (active)
same,Z-AUC,[4],0.714 (inactive)
same,Z-AUC,[4]; [8],0.526
same,Z-AUC,[4]; measured here: PEO4 Z-AUC,0.476
CCOc1ccn(-c2ccc(F)cc2)c(=O)c1C(=O)Nc1ccc(Oc2ccnc(N)c2Cl)c(F)c1,Potency,[1],inactive
same,Z-AUC,[4],-0.773 (inactive)
same,Z-AUC,[4]; [8],-0.706
same,Z-AUC,[4]; measured here: PEO4 Z-AUC,-0.86
NCCCC(N)(C(=O)O)C(F)F (stereo unspecified),Potency,[1],inactive
same,Potency,[2],18.7 µM (active)
same,Potency,[3],inactive
same,Z-AUC,[4],0.209 (inactive)
same,Z-AUC,[4]; [8],0.253
same,Z-AUC,[4]; measured here: PEO4 Z-AUC,1.05
same,"activity, negative = inhibition",[7]; parasite line A,2.98% (inactive)
same,"activity, negative = inhibition",[7]; parasite line B,4.55% (inactive)
C1COC(NC(C2CC2)C2CC2)=N1,Potency,[1],inactive
same,Potency,[2],inactive
same,Potency,[3],inactive
same,Z-AUC,[4],-0.361 (inactive)
same,Z-AUC,[4]; [8],-0.558
same,Z-AUC,[4]; measured here: PEO4 Z-AUC,-0.616
same,Potency,[7]; parasite line A,7.94 µM (active)
CC(C)c1onc(-c2c(Cl)cccc2Cl)c1COc1ccc(/C=C/c2cccc(C(=O)O)c2)c(Cl)c1,Z-AUC,[4],0.394 (inactive)
same,Z-AUC,[4]; [8],-0.0133
same,Z-AUC,[4]; measured here: PEO4 Z-AUC,0.0704
O=C(C1CC1)N1CC[C@@H](Cn2c(-c3ccc(-c4ccc5occc5c4)cc3)nc3cnccc32)C1,Potency,[6],inactive
same,Potency,[1],20.9 µM (active)
same,Z-AUC,[4],0.419 (inactive)
same,Z-AUC,[4]; [8],0.824
same,Z-AUC,[4]; measured here: PEO4 Z-AUC,0.902
C[C@]12CCC(=O)C=C1CC[C@@H]1[C@@H]2[C@@H](O)C[C@@]2(C)[C@H]1CC[C@]2(O)C(=O)CO,Z-AUC,[4],0.00041 (inactive)
same,Z-AUC,[4]; [8],0.66
same,Z-AUC,[4]; measured here: PEO4 Z-AUC,-0.19
CC[C@@H](C)[C@H](NC(=O)[C@H](CC1CCCCC1)NC(=O)c1ccno1)C(=O)N1CCC2(CCc3ccccc32)CC1,Potency,[1],11.8 µM (active)
same,Potency,[3],inactive
same,Z-AUC,[4],-0.29 (inactive)
same,Z-AUC,[4]; [8],-0.177
same,Z-AUC,[4]; measured here: PEO4 Z-AUC,-0.471
same,z-score,[5]; [9],0.139
same,z-score,[5]; [10],0.261
same,z-score,[5]; [11],-0.242
COc1ccc(-c2c(-c3ccc(O)cc3O)n[nH]c2C)cc1,Potency,[6],inactive
same,Potency,[1],inactive
same,Potency,[2],48.1 µM (active)
same,Z-AUC,[4],0.835 (inactive)
same,Z-AUC,[4]; [8],0.673
same,Z-AUC,[4]; measured here: PEO4 Z-AUC,1.1
C#Cc1cccc(Nc2ncnc3cc(OCCOC)c(OCCOC)cc23)c1,Potency,[1],inactive
same,Potency,[3],0.833 µM (active)
same,Z-AUC,[4],-0.425 (inactive)
same,Z-AUC,[4]; [8],-1.02
same,Z-AUC,[4]; measured here: PEO4 Z-AUC,-0.978
same,Potency,"[5]; TFE3-RCC UOK109 viability, active = Z-AUC below -0.8 in all three lines",0.0526 µM (active)
same,z-score,[5]; [9],-2.56
same,z-score,[5]; [10],-1.06
same,z-score,[5]; [11],-1.55
CCC(C)(C)C(=O)O[C@H]1C[C@@H](C)C=C2C=C[C@H](C)[C@H](CC[C@@H]3C[C@@H](O)CC(=O)O3)[C@H]21,Potency,[2],13.2 µM (active)
same,Z-AUC,[4],1.29 (inactive)
same,Z-AUC,[4]; [8],1.6
same,Z-AUC,[4]; measured here: PEO4 Z-AUC,2.06
CC1(C)SCCN(S(=O)(=O)c2ccc(OCC#CCO)cc2)[C@@H]1C(=O)NO,Potency,[6],inactive
same,Potency,[1],inactive
same,Potency,[3],inactive
CCc1cncnc1N1CCN(Cc2nc3ccc(C(F)(F)F)cc3[nH]2)CC1,Potency,[1],9.35 µM (active)
same,Potency,[2],11.8 µM (active)
same,Potency,[3],23.5 µM (active)
same,Z-AUC,[4],-0.0922 (inactive)
same,Z-AUC,[4]; [8],-0.164
same,Z-AUC,[4]; measured here: PEO4 Z-AUC,0.451
Cn1c(=O)c(F)c(Nc2ccc(I)cc2F)c2c(=O)n(C[C@@H](O)CO)cnc21,Potency,[6],inactive
same,Potency,[3],inactive
same,Potency,[4],0.123 µM (active)
same,Z-AUC,[4]; [8],-1.86
same,Z-AUC,[4]; measured here: PEO4 Z-AUC,-2.03
CN[C@@H](C)C(=O)N[C@H]1CCCC[C@H]2CC[C@@H](C(=O)N[C@@H](c3ccccc3)c3cn(CCCCc4ccc(CCCCn5cc([C@@H](NC(=O)[C@@H]6CC[C@@H]7CCCC[C@H](NC(=O)[C@H](C)NC)C(=O)N76)c6ccccc6)nn5)cc4)nn3)N2C1=O,Potency,[1],inactive
same,Potency,[2],inactive
same,Z-AUC,[4],1.6 (inactive)
same,Z-AUC,[4]; [8],0.404
same,Z-AUC,[4]; measured here: PEO4 Z-AUC,0.201
COc1cc(Nc2ncc3c(n2)-c2ccc(Cl)cc2C(c2c(F)cccc2OC)=NC3)ccc1C(=O)O,Z-AUC,[4],-0.756 (inactive)
same,Z-AUC,[4]; [8],-0.991
same,Z-AUC,[4]; measured here: PEO4 Z-AUC,-1.47
Nc1cccc(S(=O)(=O)N2CCCN(S(=O)(=O)c3ccc4c(c3)OCCO4)CC2)c1,Potency,[1],inactive
same,Potency,[3],inactive
same,Z-AUC,[4],1.03 (inactive)
same,Z-AUC,[4]; [8],0.843
same,Z-AUC,[4]; measured here: PEO4 Z-AUC,0.787
same,z-score,[5]; [9],0.453
same,z-score,[5]; [10],0.564
same,z-score,[5]; [11],0.252
CCn1c(-c2nonc2N)nc2cnc(Oc3cccc(NC(=O)c4ccc(OCCN5CCOCC5)cc4)c3)cc21,Potency,[2],11.8 µM (active)
same,Potency,[3],5.26 µM (active)
same,Z-AUC,[4],0.926 (inactive)
same,Z-AUC,[4]; [8],0.828
same,Z-AUC,[4]; measured here: PEO4 Z-AUC,0.912
COc1ccccc1-c1cccc(-c2c(O)c3cc(C#N)c(Cl)cc3[nH]c2=O)c1,Potency,[6],inactive
same,Potency,[1],inactive
same,Z-AUC,[4],0.395 (inactive)
same,Z-AUC,[4]; [8],0.311
same,Z-AUC,[4]; measured here: PEO4 Z-AUC,0.381
same,z-score,[5]; [9],1.05
same,z-score,[5]; [10],-0.0424
same,z-score,[5]; [11],0.756
O=S(=O)(N=Cc1c(O)ccc2ccccc12)c1cccs1,Potency,[1],inactive
Cc1cc2c(F)c(Oc3ncnn4cc(OC[C@@H](C)O)c(C)c34)ccc2[nH]1,Potency,[1],23.5 µM (active)
same,Z-AUC,[4],0.786 (inactive)
same,Z-AUC,[4]; [8],0.535
same,Z-AUC,[4]; measured here: PEO4 Z-AUC,0.987
C[C@]1(c2nc3c(C(N)=O)cccc3[nH]2)CCCN1,Potency,[1],inactive
same,Z-AUC,[4],0.745 (inactive)
same,Z-AUC,[4]; [8],0.586
same,Z-AUC,[4]; measured here: PEO4 Z-AUC,0.314
O=c1[nH]c(-c2ccc(C(F)(F)F)cc2)nc2c1CSCC2,Potency,[1],inactive
same,Potency,[2],inactive
same,Potency,[3],inactive
same,Z-AUC,[4],0.604 (inactive)
same,Z-AUC,[4]; [8],0.431
same,Z-AUC,[4]; measured here: PEO4 Z-AUC,0.432
